# Source: PubChem (The Scripps Research Institute Molecular Screening Center)
# SMARCA2 act: SMARCA2 (BRM) function activators, primary screen, cell-based, luminescence, high throughput. 370,000 compounds, 1% hits. activation, % at 9.1 µM. MG213 cells, MMTV-luciferase reporter, dexamethasone, overnight; in the data active = activation above about 7.8%;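 note: 0% = vehicle wells and 100% = reference activator wells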
# ssDAF12 agonist: S. stercoralis DAF-12 nuclear receptor activators, primary screen, cell-based, luminescence, HEK293, GRIP1 co-expression, lit1-tk-luc | Nuclear hormone receptor DAF-12 (Strongyloides stercoralis) | HEK293 ssDAF-12/GRIP1 lit1-tk-luc reporter; % of 3 µM dafachronic acid response | activation, % at 6.8 µM | 370,000 compounds, 1% hits;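 active = activation above the mean over all tested compounds plus 3 SD, cut at about 0.9% in these data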;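 note: 0% = DMSO-only wells and 100% = 3 µM delta7-dafachronic acid wells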
# hcDAF-12 act: H. contortus DAF-12 nuclear receptor activators, primary screen, cell-based, luminescence, HEK293, lit1-tk-luc reporter. activation, % at 6.8 µM. HEK293 hcDAF-12 lit1-tk-luc reporter; 0% DMSO, 100% Δ7-dafachronic acid. 370,000 compounds, 1.4% hits;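 active = activation above the mean of all tested compounds plus 3 SD, cut at about 5.5% in these data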;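 note: 100% = response to 3 µM Δ7-dafachronic acid high control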
# hgDAF-12 ag: H. glycines DAF-12 receptor agonists, primary screen, cell-based, luminescence, HEK293, GAL4 fusion, UAS-luciferase | activation, % at 6.8 µM | 370,000 compounds, 1.8% hits | HEK293 GAL4-hgDAF12 UAS-luciferase reporter, agonist luminescence; normalized to butyrate control | Nuclear hormone receptor DAF-12 (Heterodera glycines), GAL4 fusion;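 active = activation above a cutoff set at the mean of all screened compounds plus 3 SD, cut at about 10% in these data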;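 note: 0% = DMSO wells and 100% = sodium butyrate wells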
# DAX1 inh: DAX1 (NR0B1) inhibitors on StAR promoter, primary screen, cell-based, luminescence, SF-1 (NR5A1), full-length DAX-1. HEK293T StAR-luciferase reporter, SF-1/DAX-1 repression relief. inhibition, % at 6.8 µM. 370,000 compounds, 1.1% hits. AID 652010, 2013;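 active = inhibition above the mean over all tested compounds plus 3 SD, cut at about 3.6% in these data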;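 note: 0% = DAX-1 cells with DMSO and 100% = cells lacking DAX-1 with DMSO; higher inhibition means more luminescence from relief of DAX-1 repression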
# An asterisk follows results filed as active; nt = no result given. Compounds with a hit are over-represented: about 4.2% of the library has one in this group of screens.
SMILES,SMARCA2 act,ssDAF12 agonist,hcDAF-12 act,hgDAF-12 ag,DAX1 inh
C=C1[C@@H](CCO)N(S(=O)C(C)(C)C)C[C@@H]1C (stereo partly drawn),3,0,-1,0,1
CCOc1ccc(NC(=O)N(C2CCCCC2)C(C)c2ccncc2)cc1 (stereo not drawn),0,1.6*,3,1,0
Cn1c(N/N=C/c2c[nH]c3ccccc23)nc2ccccc21,3,1,5.6*,-1,1
COC(=O)c1ccc2nc(C3CCCCC3)c(Cc3cccc(Cl)c3)n2c1,-2,0,3,5,1
NC1(N2SC(S)=C3CCCC=C32)CCCCC1,-2,-1,0,0,0
Cc1nc(NC(=O)c2cncc(Br)c2)ccc1Br,4,-1,-3,1,0
COc1ccc(CC(=O)Nc2cc3oc4ccccc4c3cc2OC)cc1,0,0,0,12*,1
O=C(N/N=C/c1c[nH]c2ccccc12)C1CC1(c1ccccc1)c1ccccc1 (stereo not drawn),-6,-1,2,3,0
COC(=O)[C@]12C[C@H](CC(=O)NCc3ccc(OC)c(OC)c3)C(=O)N(Cc3cccc4ccccc34)C1=C[C@H](C1CCCC1)O[C@@H]2C,-3,-1,-4,2,-1
Cc1ccc(CNC(=O)O[C@H]2CC[C@@]34CCCN3C(=O)CCC[C@H]4C2)o1,nt,-2,-1,-3,nt
O=C(Nc1ccc2c(c1)C(=O)OC2)c1ccc(Cl)cc1Cl,0,-1,5.6*,1,0
COc1ccc(N2C(=O)c3[nH]nc(-c4ccccc4)c3C2c2ccc(F)cc2)cc1 (stereo not drawn),-6,-1,-2,-5,-1
CCc1ccc(OCC(=O)Nc2nnc(-c3ccco3)s2)cc1,1,0,1,-1,4.4*
c1ccc(-c2cc(-c3cc(-c4ccccc4)on3)no2)cc1,-1,-1,0,1,1
COc1ccc(Br)cc1-c1noc(-c2ccccc2F)n1,3,-1,0,-2,0
CCc1cc2c(=O)c(-c3ccc4c(c3)OCCO4)coc2cc1OC(=O)c1ccco1,7,-1,3,11*,3
Cc1ccc(C(=O)Nc2cc(Cl)ccc2-n2cncn2)o1,5,1.2*,4,1,1
Cc1csc(SCC(=O)Nc2sccc2C(N)=O)n1,8,-1,0,11*,0
O=C(NCCC1=CCCCC1)c1cccc(S(=O)(=O)N2CCCCC2)c1,-2,0,0,-1,1
O=C(Cc1ccccc1)N1CCC(Oc2cccnc2)CC1,-1,-2,0,1,1
O=C(NCCN1CCC(Cc2ccccc2)CC1)C1CCCN(S(=O)(=O)c2ccc(Br)s2)C1 (stereo not drawn),-6,-2,-5,-3,-3
Cc1ccc(-n2nc(CC#N)c(C#N)c2N)cc1Cl,2,1.3*,5,-1,0
O=C(NCCCN1CCCC1=O)c1cc2nc(-c3ccco3)cc(C(F)(F)F)n2n1,-1,1.0*,1,-3,0
CC(=O)C1=C(C)N(Cc2ccc(Cl)cc2)C(=S)NC1c1cccc(Br)c1 (stereo not drawn),-4,-1,1,-3,-1
C=CCOc1ccc(C(=O)NC2CCCCC2)cc1,4,-1,4,10*,1
SMILES,SMARCA2 act,ssDAF12 agonist,hcDAF-12 act,hgDAF-12 ag,DAX1 inh
CCS(=O)(=O)N1CCN(C2CCC(C)CC2)CC1 (stereo not drawn),0,1.1*,-1,2,1
Cn1c2c(c(=O)n(C)c1=O)NC1(N2)C(=O)Nc2ccccc21 (stereo not drawn),-2,0.9*,5,4,0
O=C(Nc1ccc2ccccc2c1)c1cccc([N+](=O)[O-])c1,7,0,4,12*,0
Clc1nc2ccccc2cc1-c1nnn(-c2ccccc2)n1,3,1,6.4*,10,0
Cc1ccc(OCCCOc2ccc(Cl)cc2Cl)c([N+](=O)[O-])n1,nt,-1,-2,3,nt
CCCCc1ccc(NC(=O)C2CCCC2)cc1,7.8*,-1,1,5,1
Cc1ccc2c(c1)N(CCCC(=O)N(C)Cc1ccccc1F)C(=O)CO2,7,-1,0,0,0
O=CN1N=C(c2ccccc2)CC1c1ccccc1[N+](=O)[O-] (stereo not drawn),2,0,1,1,0
